# Experimental data: PubChem BioAssay (Tox21)
# Inconclusive results are not listed. Active and inactive are the calls of the source. The call rests on the fitted dose curve; in most records, active means well fitted inhibition curve with a large enough effect in the signal ratio in the repeat runs, with a control signal flat; inconclusive means weak or mixed curves, or effect the other way; inactive means flat fitted curve, though single readings scatter; the % refers to the signal ratio.
# Target: D(2) dopamine receptor (Homo sapiens) (UniProt P14416)
# Assay: Dopamine D2 receptor (DRD2) small molecule antagonists, cell-based qHTS assay (AID 1963595)
# Conditions: HEK293-DRD2 cAMP HTRF antagonist mode; series mostly up to 92.4 µM; activity change, negative = inhibition: at the top concentration
# From the text: National Center for Advancing Translational Sciences [NCATS]
# Division of Preclinical Innovation [DPI]
# U.S. Environmental Protection Agency [EPA]
# National Institutes of Environmental Health Sciences [NIEHS]
# National Toxicology Program [NTP]
# U.S. Food and Drug Administration [FDA]
# DRD2 is the D2 subtype of the dopamine receptor, which is coupled to Gi subtype of G protein-coupled receptor. This G protein-coupled receptor inhibits adenylyl cyclase activity. The DRD2-HEK293 cell line stably expressing D2 dopamine receptor can be used for screening agonists and antagonists of interactions between D2 and its ligands. The Hek293-DRD2 cAMP assay is based on HTRF technology. It measures changes of cAMP accumulation in response to Gi coupled GPCR activation or inhibition.
# Tox21 Assay Protocol Summary:
# DRD2-Hek293 cells were dispensed at 600 cells/3uL/well in 1536-well white plates using a Multidrop Dispenser. After the assay plates were incubated at a 37 C/5% CO2 incubator for 24 h, 1 uL of Ro20-1724 at final concentration of 0.1 mM was transferred to the assay plate by a Flying Reagent Dispenser. Following Ro20-1724 addition, 23 nL of compound dissolved in DMSO, positive controls or DMSO only was added to the assay plates via Wako pintool station. The assay plates were incubated at room temperature for 10 min. Next, 1 uL of mixture of NKH477 (final concentration at 200 nM) and quinpirole (final concentration at 12 nM) was added into the plates. After the assay plates were incubated at room temperature for an additional 30 min, 2.5 ul/well of cAMP-d2 and 2.5 ul/well of anti-cAMP-cryptate were added respectively into the assay plates using a Flying Reagent Dispenser. The plates were incubated at room temperature for 1 h. The fluorescence intensity in the plates was measured at 340 nm excitation and 665 & 620 nm emission by an Envision plate reader.
# On the % scale 0 is the no-effect control and ±100 the full control effect.
# Chain of D(2) dopamine receptor (Homo sapiens) (P14416 whole entry, looked up): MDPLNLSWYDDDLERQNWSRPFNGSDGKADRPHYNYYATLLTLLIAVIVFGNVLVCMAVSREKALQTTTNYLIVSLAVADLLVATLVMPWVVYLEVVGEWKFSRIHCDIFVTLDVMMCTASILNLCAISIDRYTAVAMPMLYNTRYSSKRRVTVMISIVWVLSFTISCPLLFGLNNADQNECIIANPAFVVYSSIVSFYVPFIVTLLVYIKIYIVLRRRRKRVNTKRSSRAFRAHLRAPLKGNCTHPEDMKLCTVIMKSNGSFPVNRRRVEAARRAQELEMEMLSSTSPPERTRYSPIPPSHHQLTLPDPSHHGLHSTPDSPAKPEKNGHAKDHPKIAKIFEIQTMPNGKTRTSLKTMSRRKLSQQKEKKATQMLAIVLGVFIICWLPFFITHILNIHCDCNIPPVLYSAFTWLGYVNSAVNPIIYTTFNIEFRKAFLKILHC
Compound,"activity change, negative = inhibition",Potency
OC(C#CCN1CCCC1)(c1ccccc1)c1ccccc1,0.641% [at 42.5 µM] (inactive),
CC(C(=O)O)c1ccc2c(c1)[nH]c1ccc(Cl)cc12 (stereo not given),3.68% [at 42.5 µM] (inactive),
COc1c2occc2cc2ccc(=O)oc12,,inactive
FC(F)(Cl)C(F)(Cl)Cl,1.49% (inactive),
Cc1ccc(O)c(C(=O)c2ccccc2)c1,8.32% (inactive),
COCCOc1cc2cc(C(=O)NC3CCN(C(C)C)CC3)n(CC(=O)Nc3ccc(Cl)cn3)c2cn1,2.47% (inactive),
[Cl][Au]([Cl])[Cl],-0.415% (inactive),
COc1cc(NCc2ccc3nc(N)nc(N)c3c2C)cc(OC)c1OC,-22.8% [at 42.5 µM] (inactive),
CCCCCOC(=O)Nc1nc(=O)n([C@@H]2O[C@H](C)[C@@H](O)[C@H]2O)cc1F,4.12% [at 42.5 µM] (inactive),
COC(=O)CSc1cc(N=c2sc(=O)n3n2CCCC3)c(F)cc1Cl,-4.87% (inactive),
CCCCCCOc1ccccc1C(N)=O,-1.79% [at 42.5 µM] (inactive),
N[C@@H](CCC(=O)O)C(=O)O,7.51% (inactive),
CCCC(CCC)(C(=O)OCC)C(=O)OCC,6.02% [at 42.5 µM] (inactive),
O=C(O)COCCN1CCN(C(c2ccccc2)c2ccc(Cl)cc2)CC1 (stereo not given),,inactive
CC(C)CCOC(=O)c1ccc(N(C)C)cc1,5.3% [at 42.5 µM] (inactive),
CCc1c(C)cc(N)c(CC)c1N,0.361% (inactive),
O=C1CCCCCCCCCCCCCCO1,5.57% (inactive),
CC1=NN(c2cc(S(=O)(=O)O)ccc2Cl)C(=O)C1N=Nc1ccccc1 (stereo not given),6.48% (inactive),
CN(C)CCN(C)CCO,1.1% (inactive),
O=c1oc2cc(O)ccc2c2oc3cc(O)ccc3c12,8.96% (inactive),

Compound,"activity change, negative = inhibition",Potency
CCN[C@H]1C[C@H](C)S(=O)(=O)c2sc(S(N)(=O)=O)cc21,0.0158% [at 42.5 µM] (inactive),
O=c1cc(-c2ccc(O)cc2)oc2cc(O)cc(O)c12,,inactive
CC1CC(=O)NN=C1c1ccc(NCC(C)(C)NCC(O)COc2cc(Cl)ccc2C#N)cc1 (stereo not given),-0.874% [at 42.5 µM] (inactive),
CC[C@H](C)C(=O)O[C@H]1C[C@H](O)C=C2C=C[C@H](C)[C@H](CC[C@@H](O)C[C@@H](O)CC(=O)O)[C@H]21,-0.577% (inactive),
COc1ccc2cc(CCC(C)=O)ccc2c1,2.47% [at 42.5 µM] (inactive),
C[C@@H]1C[C@H]2O[C@@]3(O[C@@H]2C(C)(C)O)[C@H](O)[C@@]2(C)[C@@H]4CC[C@H]5C(C)(C)[C@@H](O[C@@H]6OC[C@@H](O)[C@H](O)[C@H]6O)CC[C@@]56C[C@@]46CC[C@]2(C)[C@@H]13,-0.434% [at 42.5 µM] (inactive),
CC(=O)Nc1ccc(OCCOCCOc2ccc(NC(C)=O)cc2)cc1,-0.94% [at 42.5 µM] (inactive),
CNC(=S)NN,-2.01% (inactive),
CCc1ccc(C(c2ccc(CC)cc2)C(Cl)Cl)cc1,,inactive
CCCC(C)CC (stereo not given),-0.765% (inactive),
O=C(Nc1ccc(Cl)c(Cl)c1)c1cc(Cl)cc(Cl)c1O,0.0258% (inactive),
CCCCCCCCCCCCCCCS(=O)(=O)Oc1ccccc1,-1.12% [at 42.5 µM] (inactive),
Cc1oc2c(NC(=O)c3c(Cl)cccc3Cl)cccc2c1C(C)(C)O,-1% (inactive),
N#Cc1ccccc1C#N,0.193% (inactive),
CCCCCOC(=O)c1ccc(O)cc1,-2.74% (inactive),
Cc1cc(O)c2c(c1)C(=O)c1cc(O)cc(O)c1C2=O,,inactive
Oc1cc(Cl)cc(Cl)c1Cl,-5.97% (inactive),
CCOC(=O)CC(=O)C(=O)OCC,-4.39% (inactive),
Cc1cccc(OCC(O)CNC(C)(C)C)c1C (stereo not given),5.28% [at 42.5 µM] (inactive),
CC(=O)OC(OC(C)=O)c1ccc([N+](=O)[O-])o1,-19.6% (inactive),
